Reference: PubChem BioAssay (Tox21)
Records with an inconclusive call do not appear. Activity calls are given as the source filed them. Unless noted, the call rests on the fitted dose curve; in most records, active means well fitted curve in the direction sought with a large enough effect in the repeat runs; inconclusive means weak or mixed curves; inactive means no such curve, though single readings can be large; an effect the other way counts as inactive or inconclusive.

Legend:
[1] = qHTS assay to identify small molecule agonists of the estrogen receptor alpha (ER-alpha) signaling pathway in the presence of an antagonist - cell viability counter screen (AID 1259386);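 further: series mostly up to about 92 µM; cells exposed to compounds for 22 h at 37 °C before the viability read; nearly all actives have a fitted effect of over 30% in size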
Outline: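 The test measures whether compounds kill ER-alpha reporter cells (VM7Luc4E2) under antagonist co-treatment (ICI-182,780, 10.0nM). Fluorescence from CellTiter-Fluor is read after a 22hr exposure.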

[2] = target: Progesterone receptor (Homo sapiens) (UniProt P06401); test: qHTS assay to identify small molecule agonists of the progesterone receptor (PR) signaling pathway (AID 1346784; calls by dose curve; further: nearly all actives have a fitted effect of over 30% in size; further: potency means the concentration at half of the fitted maximal effect)
Chain of Progesterone receptor (Homo sapiens) (P06401 whole entry, looked up): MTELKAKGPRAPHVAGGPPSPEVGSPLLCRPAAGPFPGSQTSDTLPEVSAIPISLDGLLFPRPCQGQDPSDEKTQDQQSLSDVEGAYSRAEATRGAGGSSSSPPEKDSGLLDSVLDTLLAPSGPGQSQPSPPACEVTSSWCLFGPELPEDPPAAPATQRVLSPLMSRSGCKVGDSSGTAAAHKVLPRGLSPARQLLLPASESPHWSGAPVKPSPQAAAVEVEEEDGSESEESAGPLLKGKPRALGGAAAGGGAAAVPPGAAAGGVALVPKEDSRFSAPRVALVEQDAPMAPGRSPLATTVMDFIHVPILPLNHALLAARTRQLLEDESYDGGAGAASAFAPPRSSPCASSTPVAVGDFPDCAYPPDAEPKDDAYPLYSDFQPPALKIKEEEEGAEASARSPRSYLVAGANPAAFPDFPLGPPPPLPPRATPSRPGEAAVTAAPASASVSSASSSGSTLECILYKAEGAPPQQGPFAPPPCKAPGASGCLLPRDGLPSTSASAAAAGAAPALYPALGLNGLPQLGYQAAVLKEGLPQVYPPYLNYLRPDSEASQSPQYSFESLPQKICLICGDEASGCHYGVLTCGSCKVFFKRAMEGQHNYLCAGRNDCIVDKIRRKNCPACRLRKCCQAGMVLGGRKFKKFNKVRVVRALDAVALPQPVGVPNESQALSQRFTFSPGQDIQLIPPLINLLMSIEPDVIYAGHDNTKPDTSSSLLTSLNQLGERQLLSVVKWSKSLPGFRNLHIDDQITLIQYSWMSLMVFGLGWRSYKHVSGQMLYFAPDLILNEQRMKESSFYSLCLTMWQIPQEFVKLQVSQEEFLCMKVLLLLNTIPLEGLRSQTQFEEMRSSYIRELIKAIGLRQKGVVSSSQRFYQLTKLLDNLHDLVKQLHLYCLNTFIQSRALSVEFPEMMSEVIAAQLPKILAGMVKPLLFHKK
Outline: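 The screen uses PR-UAS-bla HEK 293T cells in charcoal-stripped serum (2%). Compounds are applied for 16 hr at 37C after a 6 hr pre-incubation, and reporter activity is detected with a FRET beta-lactamase substrate after 2 hr at room temperature.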

[3] = target: Progesterone receptor (Homo sapiens) (UniProt P06401); test: qHTS assay to identify small molecule antagonists of the progesterone receptor (PR) signaling pathway (AID 1346795; active means well fitted inhibition curve with a large enough effect in the signal ratio in the repeat runs, not every such curve was filed as active; the % refers to the signal ratio)
Outline: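 After 6 hr plating at 37C in 2% stripped-serum medium, PR-UAS-bla HEK293T cells got compounds, then 1 nM R5020. Sixteen hours later, LiveBLAzer substrate was applied for 2 hr at room temperature and fluorescence was recorded.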

[4] = qHTS assay to identify small molecule antagonists of the progesterone receptor (PR) signaling pathway - cell viability counter screen (AID 1346798); further: series mostly up to about 92 µM; nearly all actives have a fitted effect of over 50% in size
Outline: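 Viability was determined by ATP-based luminescence (CellTiter-Glo) in PR-UAS-bla HEK293T cells cultured in 2% charcoal-stripped serum and incubated 16 hr with compounds under R5020 stimulation.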

[5] = qHTS assay to identify small molecule agonists of the progesterone receptor (PR) signaling pathway - cell viability counter screen (AID 1346799; calls by dose curve; further: nearly all actives have a fitted effect of over 45% in size)
Outline: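 Viability was scored by ATP luminescence (CellTiter-Glo, 30 min, room temperature) in the same wells used for the reporter readout, after 16 hr compound exposure of PR-UAS-bla HEK293T cells.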

[6] = qHTS assay to identify small molecule antagonists of the TGF-beta/Smad signaling pathway - cell viability counter screen (AID 1346824); further: nearly all actives have a fitted effect of over 50% in size
Outline: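 Cytotoxicity counter-screen run in the same wells as the beta-lactamase Smad reporter read: CellTiter-Glo luminescence after 30 min at room temperature. HEK 293T SBE-bla cells had 5 hr compound exposure at 37 C with TGF-beta1 (0.25 ng/mL stock).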

[7] = qHTS assay to identify small molecule agonists of the TGF-beta/Smad signaling pathway - cell viability counter screen (AID 1346829); further: top concentration of the series differs between compounds; nearly all actives have a fitted effect of over 45% in size
Outline: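 HEK 293T SBE-bla line, 5 hr compound exposure at 37 C, multiplexed CellTiter-Glo viability read by luminescence.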

[8] = qHTS assay to identify small molecule agonists of the TGF-beta/Smad signaling pathway (AID 1346859; active means well fitted activation curve with a large enough effect in the signal ratio in the repeat runs, not every such curve was filed as active; the % refers to the signal ratio; further: series mostly up to about 77 µM)
Outline: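 Dual-wavelength fluorescence (460/530 nm emission) quantified beta-lactamase expression under the Smad binding element in HEK 293T cells following 5 hr compound treatment at 37 C.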

[9] = target: Thyrotropin-releasing hormone receptor (Homo sapiens) (UniProt P34981); test: qHTS assay to identify small molecule antagonists of the thyrotropin-releasing hormone receptor (TRHR) signaling pathway (AID 1346877; active means well fitted inhibition curve with a large enough effect in the repeat runs, not every such curve was filed as active; further: series mostly up to about 51 µM)
Chain of Thyrotropin-releasing hormone receptor (Homo sapiens) (P34981 whole entry, looked up): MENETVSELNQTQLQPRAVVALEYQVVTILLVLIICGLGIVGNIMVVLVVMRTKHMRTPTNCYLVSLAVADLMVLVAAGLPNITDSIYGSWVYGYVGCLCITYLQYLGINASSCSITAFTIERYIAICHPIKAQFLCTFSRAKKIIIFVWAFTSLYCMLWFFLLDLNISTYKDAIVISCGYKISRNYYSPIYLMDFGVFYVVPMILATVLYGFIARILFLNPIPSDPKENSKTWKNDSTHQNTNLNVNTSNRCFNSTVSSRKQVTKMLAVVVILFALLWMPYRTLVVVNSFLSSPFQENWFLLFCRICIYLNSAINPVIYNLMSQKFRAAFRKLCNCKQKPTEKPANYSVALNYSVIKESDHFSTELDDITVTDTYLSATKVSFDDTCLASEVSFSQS
Outline: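 Overnight-plated (18 h, 37 °C) HEK293 cells expressing TRHR were dye-loaded 2 h, treated with compound, then stimulated with TRH at 1 nM final. Fluorescence intensity was captured every second for 3 min.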

[10] = target: Thyrotropin-releasing hormone receptor (Homo sapiens) (UniProt P34981); test: qHTS assay to identify small molecule agonists of the thyrotropin-releasing hormone receptor (TRHR) signaling pathway (AID 1346891; calls by dose curve;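 further: HEK293 cells expressing TRHR with calcium dye readout; series mostly up to about 58 µM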)
Outline: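 Kinetic fluorescence (3 min, 1 s intervals) reported intracellular calcium after compound transfer onto TRHR-Hek293 cells pre-loaded with dye for 2 h at 37 °C.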

[11] = Human pregnane X receptor (PXR) small molecule agonists, qHTS cell viability counter screen (AID 1346977); further: nearly all actives have a fitted effect of over 50% in size
Outline: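 HepG2 cells stably carrying the PXR-Luc reporter are cultured with 5% charcoal-stripped FBS and treated with compounds for 24hr. CellTiter-Fluor is added at 23hr and fluorescence is read after 1hr.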

[12] = Caspase-3/7 induction in HepG2 cells by small molecules, qHTS assay (AID 1346978); further: nearly all actives have a fitted effect of over 15% in size
Outline: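 Caspase-3/7 induction was measured by Caspase-Glo 3/7 luminescence (30 min, room temperature) after a 17 hr compound exposure of wild-type HepG2 cells seeded at 2,000 per well and pre-incubated 5 hr.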

[13] = Caspase-3/7 induction in CHO-K1 cells by small molecules, qHTS assay (AID 1346980); further: nearly all actives have a fitted effect of over 15% in size
Outline: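 Luminescent Caspase-Glo 3/7 read (30min, room temperature) quantified apoptosis induction. Cells were wild-type CHO-K1, treated with compound for 17hr at 37 C and 5% CO2.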

[14] = target: Nuclear receptor subfamily 1 group I member 2 (Homo sapiens) (UniProt O75469); test: Human pregnane X receptor (PXR) small molecule agonists, qHTS assay (AID 1346982); further: nearly all actives have a fitted effect of over 35% in size
Chain of Nuclear receptor subfamily 1 group I member 2 (Homo sapiens) (O75469 whole entry, looked up): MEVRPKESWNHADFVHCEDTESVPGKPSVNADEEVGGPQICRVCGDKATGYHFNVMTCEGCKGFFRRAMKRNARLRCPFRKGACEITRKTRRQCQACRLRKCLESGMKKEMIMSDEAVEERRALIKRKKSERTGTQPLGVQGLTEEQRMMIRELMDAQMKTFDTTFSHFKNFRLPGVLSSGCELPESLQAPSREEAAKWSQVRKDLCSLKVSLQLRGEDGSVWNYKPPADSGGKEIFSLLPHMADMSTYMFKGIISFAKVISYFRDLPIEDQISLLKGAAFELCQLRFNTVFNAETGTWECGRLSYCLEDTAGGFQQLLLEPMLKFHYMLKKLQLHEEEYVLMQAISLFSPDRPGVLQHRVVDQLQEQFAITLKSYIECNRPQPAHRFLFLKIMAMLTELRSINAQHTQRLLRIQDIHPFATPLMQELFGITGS
Outline: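 Stable HepG2 line reporting PXR-mediated CYP3A4 expression via luciferase. Treatment: 24 hr with compounds in DMSO at 37 C. Detection: ONE-Glo luminescence.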

[15] = Caspase-3/7 induction in CHO-K1 cells by small molecules, qHTS cell viability counter screen (AID 1346979); further: nearly all actives have a fitted effect of over 35% in size
Outline: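 Seeding: 1,500 CHO-K1 cells/well. Rest: 5hr, 37C. Treatment: compounds in DMSO, 16hr. Read: CellTiter-Fluor, 1hr, fluorescence.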

[16] = Caspase-3/7 induction in HepG2 cells by small molecules, qHTS cell viability counter screen (AID 1346981); further: series mostly up to about 92 µM; nearly all actives have a fitted effect of over 30% in size
Outline: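 Treatment of HepG2 cells with DMSO-delivered compounds ran 16 hr at 37 C following a 5-hr pre-incubation of 2,000 cells/well. CellTiter-Fluor fluorescence, read after 1 hr, served as the viability measure in a qHTS format.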

[17] = target: Nuclear receptor subfamily 1 group I member 2 (Rattus norvegicus) (UniProt Q9R1A7); test: Rat pregnane X receptor (rPXR) activation by small molecules, qHTS assay (AID 1346983); settings: rPXR luciferase reporter cells, One-Glo luminescence, 24 h; max activation: hits give high values; further: nearly all actives have a fitted effect of over 20% in size
Chain of Nuclear receptor subfamily 1 group I member 2 (Rattus norvegicus) (Q9R1A7 whole entry, looked up): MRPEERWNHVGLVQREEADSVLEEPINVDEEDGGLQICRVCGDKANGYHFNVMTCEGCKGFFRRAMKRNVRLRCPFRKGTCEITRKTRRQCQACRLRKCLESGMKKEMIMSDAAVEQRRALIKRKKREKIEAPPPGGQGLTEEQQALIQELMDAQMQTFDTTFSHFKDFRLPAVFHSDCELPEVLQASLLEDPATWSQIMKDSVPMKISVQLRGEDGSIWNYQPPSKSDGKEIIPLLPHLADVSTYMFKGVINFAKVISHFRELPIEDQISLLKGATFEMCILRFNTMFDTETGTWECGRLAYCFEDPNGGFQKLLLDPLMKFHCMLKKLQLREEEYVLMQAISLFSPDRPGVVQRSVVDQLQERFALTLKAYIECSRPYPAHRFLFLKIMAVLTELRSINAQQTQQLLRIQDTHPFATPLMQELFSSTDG
Outline: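 Luminescent readout (One-Glo luciferase, 30 min room temperature) followed 24 hr compound treatment at 37 C of rPXR cells plated 2,000 per well and preincubated 5hr; qHTS format with compounds delivered in DMSO.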

[18] = target: Nuclear receptor subfamily 1 group I member 2 (Homo sapiens) (UniProt O75469); test: CYP3A4 induction through human pregnane X receptor (PXR) by small molecules, qHTS assay (AID 1346984); further: nearly all actives have a fitted effect of over 40% in size
Outline: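 After 24 h at 37C with compound, DPX-2 cells (HepG2, co-transfected PXR response element and CYP3A4 promoter-luciferase) got 3uM final P450-Glo Luciferin-IPA for 3 h; One-Glo luminescence followed.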

[19] = target: Nuclear receptor subfamily 1 group I member 2 (Homo sapiens) (UniProt O75469); test: Human pregnane X receptor (PXR) activation by small molecules, qHTS assay (AID 1346985); further: nearly all actives have a fitted effect of over 40% in size
Outline: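 DPX-2 cells (HepG2 co-transfected with a PXR response element and a CYP3A4-promoter luciferase construct) were seeded at 2,000 per well, rested 5 hr at 37C, then exposed to DMSO-dissolved compounds for 24 hr. Activation was read as luciferase luminescence.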
On the % scale 0 is the no-effect control and ±100 the full control effect.

C=C(C)C(=O)OCCC(F)(F)C(F)(F)C(F)(F)C(F)(F)C(F)(F)C(F)(F)F
inactive: Potency [1] | Potency [2] | Potency [3] | Potency [4] | Potency [5] | outcome [6] | Potency [7] | Potency [8] | outcome [9] | outcome [10] | Potency [11] | Potency [12] | outcome [13] | Potency [14]

CC(O)Cn1cnc2c1c(=O)n(C)c(=O)n2C (centres undefined)
inactive: Potency [1] | Potency [2] | Potency [3] | Potency [4] | Potency [5] | outcome [6] | Potency [8] | outcome [9] | outcome [10] | Potency [11] | Potency [12] | Potency [15] | outcome [13] | Potency [16]

Nc1ccc(F)cc1
inactive: Potency [1] | Potency [3] | Potency [4] | Potency [5] | outcome [6] | Potency [8] | outcome [9] | Potency [11] | Potency [12] | outcome [13] | Potency [16] | Potency [14]
active: Potency [2] 28.5 µM

CCCCCCC(O)CCOC(C)=O (centres undefined)
inactive: Potency [1] | Potency [2] | Potency [3] | Potency [5] | outcome [6] | Potency [7] | Potency [8] | outcome [9] | outcome [10] | Potency [11] | Potency [12] | Potency [15] | outcome [13] | Potency [14]

CCCCCCCCCCCC(=O)OCC(O)CO (centres undefined)
inactive: Potency [1] | Potency [2] | Potency [3] | Potency [4] | Potency [7] | Potency [8] | outcome [9] | outcome [10] | Potency [11] | Potency [12] | outcome [13] | Potency [14] | max activation [17] -6.09% | Potency [18] | Potency [19]

CC(=O)OC(C)C[N+](C)(C)C (centres undefined)
inactive: Potency [1] | Potency [2] | Potency [3] | Potency [4] | Potency [5] | outcome [6] | Potency [8] | Potency [11] | Potency [12] | Potency [15] | outcome [13] | Potency [14] | max activation [17] -2.41% | Potency [18] | Potency [19]

Cc1ccc(N(CCO)CCO)cc1
inactive: Potency [1] | Potency [2] | Potency [3] | Potency [5] | outcome [6] | Potency [7] | Potency [8] | Potency [11] | Potency [12] | Potency [15] | outcome [13] | Potency [16] | Potency [14]

C[C@H](CS)C(=O)N1CCC[C@H]1C(=O)O
inactive: Potency [1] | Potency [2] | Potency [3] | Potency [4] | Potency [5] | Potency [7] | Potency [8] | outcome [9] | outcome [10] | Potency [11] | Potency [12] | Potency [15] | outcome [13] | max activation [17] 0.201%

CC(C)c1ccc(C(=O)N=C(N)N)cc1S(C)(=O)=O
inactive: Potency [1] | Potency [2] | Potency [3] | Potency [4] | Potency [5] | Potency [7] | Potency [8] | Potency [11] | Potency [12] | outcome [13] | Potency [16] | Potency [14]
